Experimental findings from the supplement of paper PMC6555819 are described below.

Holding throughout (assay): PBM binding z-score (relative to random genomic background probes); higher = stronger binding; sequences stand for … in GC…GCGATTGACAGCGTAGAATGAAGG
The subject of experiment [1] is RARb homodimer (NR concentration 270 nM). In a few lines:
(§1)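 Binding z-scores take random background probes as their reference. They come from custom Agilent 4×180K protein-binding microarrays incubated 1 h with ligand-free nuclear receptor dimers, with antibodies against each partner (one per run) detecting binding. Scanned fluorescence was regression-normalized.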

The test system of experiment [2] is RARg:RXRa (NR concentration 270 nM, RXRa partner concentration 90 nM). A digest of the protocol: as §1
In experiment [3] the test system is RARg homodimer (NR concentration 270 nM). In a few lines:
as §1

The test system of experiment [4] is RXRa DBDmut IVT, anti-RXR (DBD mutation: RXRa K156A/R161A, NR concentration 90 nM). In a few lines: as §1
Experiment [5] has as its system RXRa homodimer (NR concentration 180 nM). A digest of the protocol: as §1
The subject of experiment [6] is THRa:RXRa (NR concentration 90 nM, RXRa partner concentration 90 nM). In a few lines:
as §1

The subject of experiment [7] is THRa homodimer (NR concentration 90 nM). A digest of the protocol:
as §1

Experiment [8] concerns VDR homodimer (NR concentration 270 nM). A digest of the protocol:
as §1

In the case of CCCATTAGTTGACCATAAGGGCAACCGAAGCTCG, the PBM binding z-score is 2.53 in experiment [1]; 1.4 in experiment [2]; 0.963 in experiment [3]; 0.208 in experiment [4]; 0.666 in experiment [5]; 2.07 in experiment [6]. For the same sequence, the PBM binding z-score in experiment [7] was found to be 1.89; in experiment [8], 1.05.
Regarding CCTTACCGGTCACTGACAGGTTATAGCATTTGGA, the PBM binding z-score in experiment [1] is 2.7; in experiment [2] it was 3.19; in experiment [3], 3.15; in experiment [4], 0.586; in experiment [5], 1.2; in experiment [6], 1. The PBM binding z-score in experiment [7] came to 0.662; in experiment [8], 0.617.
Take CGTCCAAGGTCAAGGTCCGTGAAAGAGACTCGAA: the PBM binding z-score in experiment [1] was 4.19; in experiment [2] it was 6.16; in experiment [3], 6.84; in experiment [4] it was 3.57; in experiment [5], 5.96; in experiment [6] it was 3.82. Also, the PBM binding z-score in experiment [7] was 2.69; in experiment [8], 2.27.
For the sequence ACTCGGAAGACAAAGGTCAGAGCTACGCCAGTGA, the PBM binding z-score came to 4.33 in experiment [1]; 4.5 in experiment [2]; 4.21 in experiment [3]; 0.211 in experiment [4]; 4.56 in experiment [5]; 2.57 in experiment [6]. Besides, the PBM binding z-score is 0.0345 in experiment [7] and 0.445 in experiment [8].
With ATATGTAGGTTAATGGTCATTCAGGTTGGTTCGC, the PBM binding z-score in experiment [1] stood at 1.75; in experiment [2] it was 1.02; in experiment [3], 1.11; in experiment [4] it was 0.788; in experiment [5], 1.14; in experiment [6], 0.905. Further, the values for the PBM binding z-score in experiment [7] and in experiment [8] were 0.945 and 1.34, respectively.
Turning to TCACGGAGGACACGAAAGGTCAGAGCTCGACATC, the PBM binding z-score is 4.82 in experiment [1]; 4.96 in experiment [2]; 5.55 in experiment [3]; 1.1 in experiment [4]; 4.31 in experiment [5]; 3.55 in experiment [6]. In addition, the PBM binding z-score in experiment [7] amounted to 1.26; in experiment [8], 1.17.
In the case of ATATGTAGGTTACATCCGGGTCGTTCAGGCTATG, the PBM binding z-score in experiment [1] came to 1.5; in experiment [2] it was 1.78; in experiment [3] it was 1.28; in experiment [4] it was 1.22; in experiment [5], 1.54; in experiment [6], 2.53. In addition, the PBM binding z-score worked out at 1.24 in experiment [7] and 1.82 in experiment [8].
